# Tests used:
# Assay in all cases: PBM binding z-score (relative to random genomic background probes); higher = stronger binding; sequences stand for … in GC…GCGATTGACAGCGTAGAATGAAGG
# [1] = test system: FXR:RXRa (NR concentration 270 nM, RXRa partner concentration 90 nM)
# Procedure, shortened: (§1)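 Binding buffer was PBS pH 7.4 with 2% milk, 0.02% Triton X-100, 1 mM DTT, 0.2 mg/mL BSA and 0.4 mg/ml salmon testes DNA. In it, ligand-free nuclear receptor dimers were incubated 1 h on custom Agilent 4×180K protein-binding microarrays carrying double-stranded probes. Antibodies against each partner (one per run) detected binding, and z-scores were calculated against random background probes after regression normalization of scanned fluorescence.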
# [2] = test system: LXRa:RXRa (NR concentration 270 nM, RXRa partner concentration 90 nM)
# Procedure, shortened: as §1
# [3] = test system: LXRa homodimer (NR concentration 270 nM)
# Procedure, shortened: as §1
# [4] = test system: LXRb:RXRa (NR concentration 270 nM, RXRa partner concentration 90 nM)
# Procedure, shortened: as §1
# [5] = test system: LXRb homodimer (NR concentration 270 nM)
# Procedure, shortened: as §1
# [6] = test system: PPARa:RXRa (NR concentration 270 nM, RXRa partner concentration 90 nM)
# Procedure, shortened: as §1
# [7] = test system: PPARg:RXRa (NR concentration 180 nM, RXRa partner concentration 90 nM)
# Procedure, shortened: as §1
# [8] = test system: PPARg:RXRa 270nM:90nM, anti-RXR (NR concentration 270 nM, RXRa partner concentration 90 nM)
# Procedure, shortened: as §1
# [9] = test system: PPARg:RXRa 30nM:10nM, anti-RXR (NR concentration 30 nM, RXRa partner concentration 10 nM)
# Procedure, shortened: as §1
# [10] = test system: PPARg:RXRa 90nM:30nM, anti-RXR (NR concentration 90 nM, RXRa partner concentration 30 nM)
# Procedure, shortened: as §1
# [11] = test system: PPARg:RXRa DBDmut IVT, anti-RXR (DBD mutation: RXRa K156A/R161A, NR concentration 270 nM, RXRa partner concentration 90 nM)
# Procedure, shortened: as §1
# [12] = test system: PPARg:RXRa IVT, anti-PPARg (NR concentration 270 nM, RXRa partner concentration 90 nM)
# Procedure, shortened: as §1
# [13] = test system: PPARg DBDmut:RXRa IVT, anti-PPARg (DBD mutation: PPARg1 K132A/R137A, NR concentration 270 nM, RXRa partner concentration 90 nM)
# Procedure, shortened: as §1
# [14] = test system: PPARg DBDmut IVT, anti-PPARg (DBD mutation: PPARg1 K132A/R137A, NR concentration 270 nM)
# Procedure, shortened: as §1
# [15] = test system: PPARg homodimer (NR concentration 180 nM)
# Procedure, shortened: as §1
# [16] = test system: PXR:RXRa (NR concentration 270 nM, RXRa partner concentration 90 nM)
# Procedure, shortened: as §1
# [17] = test system: PXR homodimer (NR concentration 270 nM)
# Procedure, shortened: as §1
# [18] = test system: RARa:RXR (NR concentration 270 nM, RXRa partner concentration 90 nM)
# Procedure, shortened: as §1
# [19] = test system: RARa homodimer (NR concentration 270 nM)
# Procedure, shortened: as §1
# [20] = test system: RARb:RXRa (NR concentration 270 nM, RXRa partner concentration 90 nM)
# Procedure, shortened: as §1
Sequence,PBM binding z-score [1],PBM binding z-score [2],PBM binding z-score [3],PBM binding z-score [4],PBM binding z-score [5],PBM binding z-score [6],PBM binding z-score [7],PBM binding z-score [8],PBM binding z-score [9],PBM binding z-score [10],PBM binding z-score [11],PBM binding z-score [12],PBM binding z-score [13],PBM binding z-score [14],PBM binding z-score [15],PBM binding z-score [16],PBM binding z-score [17],PBM binding z-score [18],PBM binding z-score [19],PBM binding z-score [20]
CCTACTGGGCCACGAAAGCTCATTGATTCAGTGA,-0.608,-0.413,-0.683,-1,-0.95,-0.132,1.08,1.15,-0.145,0.162,5.87,5.08,0.172,0.266,-0.477,-0.923,-0.798,-0.778,-0.375,-0.0436
GCTTACGGGTCTAAGGTTATAGCATGAATAGAAT,0.749,0.664,-0.0717,1.2,-0.249,2.66,3.28,4.67,3.06,4.64,0.0529,0.754,0.306,0.266,0.501,0.939,0.427,1.66,0.142,1.02
ACTCGGAGGACAAAGGGCAGAGCTACGCCAGTGA,0.0109,0.0817,-0.605,-0.115,-0.71,1.88,3.1,4.39,2.2,4.28,0.11,0.678,-1.42,-1.85,0.364,-0.273,-0.407,0.077,-0.16,2.17
TCTAGTAGATCAACAGGAGGTTAAGAAAGATCGA,0.568,1.07,0.252,0.768,-0.7,1.36,0.296,1.55,2.92,2.01,1.67,0.911,0.0951,-0.146,0.637,0.739,0.18,1.05,0.751,0.445
ATCTCTAGGAAACAAGTTCAGTGAAAGAGAGGAC,0.431,0.902,0.383,0.587,0.528,0.467,0.409,0.0222,0.37,-0.00536,-0.477,0.373,0.113,0.509,0.901,1.24,1.82,0.58,0.878,1.17
TCATATAGGTAAATGCTAGTTGAAAGTCCGATCT,0.79,0.719,0.081,0.689,-0.0232,1.09,0.625,1.79,3.76,2.81,4.01,2.25,1.08,1.1,0.913,0.488,0.757,0.405,1.01,0.37
GTACCATGGTGAATAGGTCGTTGATGAGTAGGCG,-0.238,0.114,-0.331,-0.0798,-0.524,0.641,0.623,0.293,-0.175,0.119,0.107,0.275,-0.162,0.3,0.352,0.151,-0.347,0.29,-0.148,0.41
ACTAGGAGGCCAAGGGTCACTCAAGATTAGTCCG,2.82,3.11,0.119,2.83,0.0149,4.59,8.49,7.94,7.43,8.35,1.26,3.95,-0.025,-0.509,3.03,3.57,0.414,4.7,1.03,3.64
GCTAGCAGGCCATCTGGGTCACTCAATGACGGGC,0.0876,-0.178,-0.882,-0.232,-0.896,1.7,1.31,1.36,-0.319,0.57,3,3.48,-0.603,-1.04,0.0368,0.27,-0.407,0.713,-0.51,1.67
TCTATTAGTTGATTAGGCCAACCGAAACAGCGGA,0.75,0.591,0.444,0.663,0.882,0.722,0.22,2.07,3.98,3.02,2.31,0.958,0.847,0.784,1.2,0.477,0.547,0.834,1.24,0.707
CTGAGTAGGTTATGGGGCATTCAGGCAACGGTGA,0.204,0.0795,0.0598,0.763,-0.118,2.8,4.62,5.02,3.08,5.01,4.73,4.47,0.603,-0.059,0.463,0.0232,0.0116,0.559,-0.472,0.942
AAATGTAGGTTATCGGGTCATTCAGTTTGCGCAT,3.38,3.09,1.81,2.9,0.806,5.21,7.59,6.43,4.76,6.15,8.08,7.95,2.76,1.48,3,3.87,7.01,3.72,1.36,2.68
CGTCAAAGTTCAATGTAACGTAACAGAAAGCAGC,6.08,5.08,3.29,3.5,1.74,4.08,3.65,4.35,1.83,3.34,0.367,1.51,1.4,0.705,2.6,4.03,4,3.03,1.95,4.83
ACTATTAGTTGACTTAGGCCAACCGATACGACGC,0.313,0.281,0.278,0.209,1.1,0.0554,1.05,0.478,0.505,0.622,0.581,0.623,1.41,1.22,1.1,0.168,0.397,0.152,0.685,0.896
GCTGCTAGGTCAGGTTGATCAGCTAACGGGTACG,1.01,0.585,-0.478,0.353,-0.451,1.47,0.663,0.926,-0.231,0.36,3.25,2.17,-1.1,-0.366,0.196,0.316,-0.392,0.656,-0.919,3.06
TCATATAGGTAATACCGGTGAAAGTCGGCATCTA,0.519,0.637,0.169,0.726,0.0983,1.44,0.698,2.2,4.02,3.31,3.57,2.28,0.77,0.786,0.599,0.488,0.00655,1.01,0.792,0.224
GGGACGAGGGCAAGTTGATAGCAGAGTTTGATGG,1.19,0.762,0.0189,1.18,0.857,1.42,1.09,1.2,0.448,0.913,2.39,2.34,-0.115,0.569,1.21,1.15,0.763,0.688,-0.141,2.91
AATACAGGGTCACAAGGCCAGAGTAGGTACGAAT,6.89,5.61,1.21,4.47,1.18,5.99,7.38,6.69,3.96,5.46,3.6,5.38,1.96,1.5,1.69,4.03,0.719,4.97,1.18,4.6
CGAAGTAGGTCATCCAGGACAGTGAATACATTGA,4.86,3.19,1.2,2.64,0.447,5.16,8.31,7.05,4.99,6.9,8.36,8.63,3.1,2.28,2.17,2.56,1.49,3.08,0.771,3.82
CAAGCTAGGTCACCGGAAGGTCAAAGTCCGCATG,6.4,6.14,4.88,5.32,0.898,5.38,5.86,5.76,2.96,4.67,4.7,5.3,0.445,0.749,9.68,6.22,2.44,7.91,3.45,5.53
CGTCCAAGCTCAAAGGTCAGTGAAGAGATGACGG,3,2.95,0.546,2.8,0.14,3.99,3.03,4.16,2.1,3.97,0.0789,1.7,-0.175,-0.869,3.43,3.24,0.202,4.05,1.36,4.48
CCAGACAGGTGAAAGGTACCTCAGTCTGGTACGC,-0.0455,0.27,-0.338,0.286,-0.978,2.28,3.4,4.94,2.26,4.17,1.66,1.96,-0.554,-0.542,0.247,0.109,-0.251,0.49,-0.2,0.786
CCTAGCAGGCCAGGGTCACTGAAGCATTTCGCTT,2.08,1.76,-0.679,2.1,-1.29,3.35,0.613,1.95,-0.0383,1.16,0.0332,1.16,-1.43,-1.48,1.08,3.04,-0.468,3.83,-0.64,2.55
CCTTACGGGTCACTCCAGGTTGTAGCATCGGAGT,4.5,6.32,0.477,3.72,0.0911,4.42,2.92,3.54,0.72,2.5,2.42,3.11,0.374,0.469,1.62,3.85,-0.0202,3.84,0.553,3.65
AGTCAAGGTTCATCTAGGTAACGTAAGATATGCT,5.36,4.13,1.89,2.57,0.451,3.64,3.69,3.68,1.41,2.98,1.12,3.01,1.11,1.06,1.29,2.48,1.61,2.88,0.372,2.99
TAGCCTAGGTCATTCAGGGGCCTGTATAGAAAGC,4.5,3.47,0.422,2.66,0.91,3.5,2.01,2.08,0.363,1.19,1.43,2.65,-0.0905,-0.0908,0.863,1.75,-0.488,2.51,-0.792,3.52
GCTGCTGGGTCAGGTTGGTCAGCTAACGGGTACG,0.641,0.222,-0.341,0.236,-0.403,1.32,0.104,0.429,-0.561,0.0436,1.8,1.47,-0.97,-0.347,0.551,0.0327,-0.0848,0.539,-0.315,2.84
GGAACGAGGGCATTCGAGTTGGTAGCATGGCGAT,0.825,0.72,-0.575,-0.0954,-1.08,1.06,0.508,0.442,-0.573,-0.227,3.06,2.06,-0.924,0.13,-0.0441,2.69,0.354,0.386,-0.393,1.86
